Experimental data: the supplement of paper PMC12350171
Where a name gives a salt, the structure may show the parent alone.

Tests used:
Conditions in all cases: 20 µM
[1] = test system: Haemophilus parainfluenzae; experiment: growth AUC normalised to DMSO control (fraction of control); higher = less growth inhibition, active = hit call of the paper
In short: (§1)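 After two anaerobic passages, pathogens were added at a starting OD578 of 0.01 to pre-reduced mGAM plates holding compound at 20 μM with 1% DMSO; hemin and NAD were supplemented for Haemophilus parainfluenzae. Sealed with breathable membranes, plates were read at OD578 hourly for 24 h, in three biological replicates. The trapezoidal rule, applied up to the exponential-to-stationary transition, gave the growth-curve AUC, which was normalised to DMSO controls on the same plate.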

[2] = test system: Salmonella enterica typhimurium; experiment: as above
In short: as §1

Shigella flexneri = experiment: as above
In short: as §1

Vibrio cholerae = experiment: as above
In short: as §1

[3] = test system: Yersinia pseudotuberculosis; experiment: as above
In short: as §1

P. vulgatus RND KO = experiment: growth AUC normalised to DMSO control (median) (fraction of control); higher = less growth inhibition, active = hit call of the paper
In short: (§2)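 After two overnight anaerobic passages, strains were inoculated at OD578 0.01 into mGAM in 96-well plates containing approved-drug library compounds at 20 μM and 1% DMSO. Growth was followed by reading OD578 hourly for 24 h within an anaerobic incubator. Area under the curve, taken by the trapezoidal rule up to the start of stationary phase, was normalised to same-plate vehicle wells, and the median of three biological replicates is listed.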

P. vulgatus WT = experiment: as above
In short: as §2

[4] = test system: S. enterica typhimurium WT; experiment: as above
In short: as §2

[5] = test system: S. enterica typhimurium tolC KO; experiment: as above
In short: as §2

Measured: growth AUC normalised to DMSO control
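Throughout, for growth AUC normalised to DMSO control (median): active when median AUC fell below 0.1.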

C[N+]12CCC(CC1)C(OC(=O)C(O)(c1ccccc1)c1ccccc1)C2 (stereo not drawn) [Clidinium bromide]
inactive: [1] 0.998 | [2] 0.969 | Shigella flexneri 0.975 | Vibrio cholerae 0.99 | [3] 0.999 | P. vulgatus RND KO 1.03 | P. vulgatus WT 0.999 | [4] 1.02 | [5] 0.997

CN1CCC2(C)c3cc(O)ccc3N(C)C12 (single isomer, unassigned; (-)) [(-) Eseroline fumarate salt]
inactive: [1] 1.02 | [2] 0.999 | Shigella flexneri 1.01 | Vibrio cholerae 0.995 | [3] 1.01 | P. vulgatus RND KO 0.979 | P. vulgatus WT 0.999 | [4] 1.01 | [5] 0.999

CC(C)(C)NCC(O)c1cc(Cl)c(N)c(Cl)c1 (stereo not drawn) [Clenbuterol hydrochloride]
inactive: [1] 0.984 | [2] 0.958 | Shigella flexneri 0.979 | Vibrio cholerae 0.992 | [3] 0.993 | P. vulgatus RND KO 0.981 | P. vulgatus WT 1.01 | [4] 1 | [5] 0.992

C[N+](C)(C)CCCCCCCCCC[N+](C)(C)C [Decamethonium bromide]
inactive: [1] 1.03 | [2] 1 | Shigella flexneri 1.03 | Vibrio cholerae 1.07 | [3] 1 | P. vulgatus RND KO 0.997 | P. vulgatus WT 1.07 | [4] 1.01 | [5] 1

CC(C)c1c(CN(C)C(C)Cc2ccccc2)n(C)n(-c2ccccc2)c1=O (stereo not drawn) [Famprofazone]
inactive: [1] 0.971 | [2] 0.997 | Shigella flexneri 1.03 | Vibrio cholerae 0.965 | [3] 1 | P. vulgatus RND KO 0.992 | P. vulgatus WT 1 | [4] 1.01 | [5] 0.871

COc1ccc(C(=O)N2CCCC2=O)cc1 [Aniracetam]
inactive: [1] 0.993 | [2] 1 | Shigella flexneri 0.998 | Vibrio cholerae 1.01 | [3] 0.972 | P. vulgatus RND KO 0.996 | P. vulgatus WT 1.01 | [4] 0.995 | [5] 0.997

O=P1(N(CCCl)CCCl)NCCCO1 (stereo not drawn) [Cyclophosphamide]
inactive: [1] 1.04 | [2] 1.02 | Shigella flexneri 1.01 | Vibrio cholerae 1.04 | [3] 1.01 | P. vulgatus RND KO 0.998 | P. vulgatus WT 1 | [4] 1.01 | [5] 0.997

COc1ccc(CCN2CCC(Nc3nc4ccccc4n3Cc3ccc(F)cc3)CC2)cc1 [Astemizole]
inactive: [1] 1.02 | [2] 1.05 | Shigella flexneri 0.997 | Vibrio cholerae 0.934 | [3] 1.02 | P. vulgatus RND KO 1.01 | P. vulgatus WT 0.986 | [4] 1 | [5] 0.962

CC(=O)OCC1=C(C(=O)O)N2C(=O)[C@@H](N)[C@H]2SC1 [Cephalosporanic acid, 7-amino]
inactive: [1] 0.942 | [2] 0.999 | Shigella flexneri 0.987 | Vibrio cholerae 0.968 | [3] 0.99 | [4] 1 | [5] 0.983
active: P. vulgatus RND KO 0.0227 | P. vulgatus WT 0.0158

O=c1[nH]c2ccccc2n1CCCN1CCC(n2c(=O)[nH]c3cc(Cl)ccc32)CC1 [Domperidone]
inactive: [1] 1.02 | [2] 1.01 | Shigella flexneri 0.985 | Vibrio cholerae 1.03 | [3] 1 | P. vulgatus RND KO 1 | P. vulgatus WT 1 | [4] 1 | [5] 0.979

CN(C)[C@@H]1C(=O)C(C(N)=O)=C(O)[C@@]2(O)C(=O)C3=C(O)c4c(O)cccc4[C@@](C)(O)[C@H]3C[C@@H]12 [Tetracycline hydrochloride]
active: [1] 0.0479 | [2] 0.00376 | Shigella flexneri 0.0389 | Vibrio cholerae 0.0365 | [3] 0.0501 | P. vulgatus RND KO 0.0124 | P. vulgatus WT 0.013 | [4] 0.0084 | [5] 0.00234

CC1C=CC=CCCC=CC=CC=CC=CC(OC2OC(C)C(O)C(N)C2O)CC2OC(O)(CC(O)C(O)CCC(O)CC(O)CC(O)CC(=O)OC(C)C(C)C1O)CC(O)C2C(=O)O (stereo not drawn) [Nystatine]
inactive: [1] 0.988 | [2] 0.992 | Shigella flexneri 0.959 | Vibrio cholerae 0.994 | [3] 0.989 | P. vulgatus RND KO 0.988 | P. vulgatus WT 0.996 | [4] 0.997 | [5] 1

C[N+]1(C)CCCC(OC(=O)C(O)(c2ccccc2)c2ccccc2)C1 (stereo not drawn) [Mepenzolate bromide]
inactive: [1] 0.915 | [2] 1.01 | Shigella flexneri 0.986 | Vibrio cholerae 0.947 | [3] 1 | P. vulgatus RND KO 1.02 | P. vulgatus WT 1.05 | [4] 1.01 | [5] 0.996

CN1C[C@H](CNC(=O)OCc2ccccc2)C[C@@H]2c3cccc4c3c(cn4C)C[C@H]21 [Metergoline]
inactive: [1] 0.925 | [2] 0.979 | Shigella flexneri 0.973 | Vibrio cholerae 0.893 | [3] 0.993 | P. vulgatus RND KO 0.886 | P. vulgatus WT 0.885 | [4] 0.992 | [5] 0.895

CC(C)N(CCC(C(N)=O)(c1ccccc1)c1ccccn1)C(C)C (stereo not drawn) [Disopyramide]
inactive: [1] 0.997 | [2] 0.993 | Shigella flexneri 0.988 | Vibrio cholerae 0.983 | [3] 0.996 | P. vulgatus RND KO 1 | P. vulgatus WT 0.998 | [4] 1 | [5] 0.983

O=c1c2ccccc2[se]n1-c1ccccc1 [Ebselen]
inactive: [1] 0.874 | [2] 0.987 | Shigella flexneri 1.03 | Vibrio cholerae 0.999 | [3] 0.974 | P. vulgatus RND KO 1.04 | P. vulgatus WT 1.02 | [4] 1.02 | [5] 0.971

C[C@]12CC[C@H](O)C[C@H]1CC[C@@H]1[C@@H]2C[C@@H](O)[C@]2(C)[C@@H](C3=CC(=O)OC3)CC[C@]12O [Digoxigenin]
inactive: [1] 1.01 | [2] 1.03 | Shigella flexneri 0.999 | Vibrio cholerae 1.03 | [3] 0.998 | P. vulgatus RND KO 0.998 | P. vulgatus WT 1.04 | [4] 1.01 | [5] 1

CC(=O)O[C@H]1CC[C@@]2(C)C(=CC[C@@H]3[C@@H]2CC[C@]2(C)C(=O)CC[C@@H]32)C1 [Dehydroisoandosterone 3-acetate]
inactive: [1] 0.989 | [2] 0.995 | Shigella flexneri 0.966 | Vibrio cholerae 0.988 | [3] 1 | P. vulgatus RND KO 0.976 | P. vulgatus WT 0.952 | [4] 0.991 | [5] 0.903

CC(O)(CS(=O)(=O)c1ccc(F)cc1)C(=O)Nc1ccc(C#N)c(C(F)(F)F)c1 (stereo not drawn) [Bicalutamide]
inactive: [1] 1.12 | [2] 1.05 | Shigella flexneri 1.08 | Vibrio cholerae 1.1 | [3] 1.01 | P. vulgatus RND KO 0.982 | P. vulgatus WT 0.988 | [4] 1.01 | [5] 0.954

c1ccc2c(c1)OCC(C1=NCCN1)O2 (stereo not drawn) [Idazoxan hydrochloride]
inactive: [1] 1.01 | [2] 1.02 | Shigella flexneri 1.02 | Vibrio cholerae 1.02 | [3] 0.982 | P. vulgatus RND KO 0.997 | P. vulgatus WT 0.98 | [4] 0.999 | [5] 0.998

CC(C)[N+](C)(CCC(C(N)=O)(c1ccccc1)c1ccccc1)C(C)C [Isopropamide iodide]
inactive: [1] 0.981 | [2] 0.998 | Shigella flexneri 1 | Vibrio cholerae 1 | [3] 0.991 | P. vulgatus RND KO 0.995 | P. vulgatus WT 1.02 | [4] 1 | [5] 0.993

CCCC[N+]1(C)[C@@H]2C[C@@H](OC(=O)[C@H](CO)c3ccccc3)C[C@H]1[C@@H]1O[C@@H]12 (stereo partly drawn) [N-Butylscopolammonium bromide]
inactive: [1] 1 | [2] 1 | Shigella flexneri 0.993 | Vibrio cholerae 1.01 | [3] 1.02 | P. vulgatus RND KO 1 | P. vulgatus WT 1 | [4] 1 | [5] 0.995

CN(C)C(=O)Oc1cc(OC(=O)N(C)C)cc(C(O)CNC(C)(C)C)c1 (stereo not drawn) [Bambuterol hydrochloride]
inactive: [1] 0.992 | [2] 1 | Shigella flexneri 0.997 | Vibrio cholerae 1 | [3] 1.02 | P. vulgatus RND KO 1.05 | P. vulgatus WT 1.02 | [4] 1.01 | [5] 1.01

CC(C)CC(N(C)C)C1(c2ccc(Cl)cc2)CCC1 (stereo not drawn) [Sibutramine hydrochloride]
inactive: [1] 0.969 | [2] 1 | Shigella flexneri 0.971 | Vibrio cholerae 0.967 | [3] 1 | P. vulgatus RND KO 1.02 | P. vulgatus WT 1.02 | [4] 1 | [5] 0.999

C=CCC1(CC(C)C)C(=O)NC(=O)NC1=O [Butalbital]
inactive: [1] 0.978 | [2] 1 | Shigella flexneri 0.999 | Vibrio cholerae 1.02 | [3] 1 | P. vulgatus RND KO 0.99 | P. vulgatus WT 0.998 | [4] 0.992 | [5] 1.01

C[C@]12CCC(=O)C=C1C=C[C@@H]1[C@@H]2CC[C@@]2(C)[C@H]1CC[C@@]2(O)CCC(=O)O [Canrenoic acid potassium salt]
inactive: [1] 0.979 | [2] 0.993 | Shigella flexneri 0.97 | Vibrio cholerae 1.02 | [3] 0.983 | P. vulgatus RND KO 1.01 | P. vulgatus WT 0.996 | [4] 1.01 | [5] 1

CCCN1C[C@H](CSC)C[C@@H]2c3cccc4[nH]cc(c34)C[C@H]21 [Pergolide mesylate]
inactive: [1] 1 | [2] 0.998 | Shigella flexneri 0.959 | Vibrio cholerae 0.956 | [3] 1.01 | P. vulgatus RND KO 0.986 | P. vulgatus WT 0.956 | [4] 0.995 | [5] 0.974
